# Source: PubChem BioAssay (NCATS)
# Records with an inconclusive call do not appear. A call without a number means that no potency is given here. The source made the active and inactive calls. The call rests on the fitted dose curve; in most records, active means well fitted inhibition curve with a large enough effect; inconclusive means small, poorly fitted or top-dose-only effect; inactive means flat fitted curve, though single readings scatter. Where a SMILES comes first, the peptide text is derived from it. Bridges are numbered along the chain shown (N, C = ends). [ ]: non-standard residue; d: D form. The star is where a group is joined. ξ: configuration not given here. d(aThr) = C[C@@H](O)[C@@H](N)C(=O)O; ξThr(3R) = C[C@@H](O)C(N)C(=O)O; X3 = CC[C@@H](C)CCCCC(=O)*; dDab = NCC[C@@H](N)C(=O)O
# Target: Voltage-gated inwardly rectifying potassium channel KCNH2 (Homo sapiens) (UniProt Q12809)
# Experiment: qHTS Assay for Small Molecule Inhibitors of the Human hERG Channel Activity (AID 588834);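 further: lower thallium flux fluorescence means stronger hERG block; nearly all actives have a fitted effect of over 50% in size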
# Conditions: U2OS BacMam hERG, FluxOR thallium flux fluorescence; series mostly up to 46.1 µM
# How it was run: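 In hERG-transduced U2OS cells, dye-loaded for 1 hr at room temperature in dark, test compounds incubated 10 min at 37 °C before thallium stimulation. AC50 values derived by Hill modelling of concentration-response.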
# Potency means the concentration at half of the fitted maximal effect.
# Voltage-gated inwardly rectifying potassium channel KCNH2 (Homo sapiens), sequence (Q12809 whole entry, looked up): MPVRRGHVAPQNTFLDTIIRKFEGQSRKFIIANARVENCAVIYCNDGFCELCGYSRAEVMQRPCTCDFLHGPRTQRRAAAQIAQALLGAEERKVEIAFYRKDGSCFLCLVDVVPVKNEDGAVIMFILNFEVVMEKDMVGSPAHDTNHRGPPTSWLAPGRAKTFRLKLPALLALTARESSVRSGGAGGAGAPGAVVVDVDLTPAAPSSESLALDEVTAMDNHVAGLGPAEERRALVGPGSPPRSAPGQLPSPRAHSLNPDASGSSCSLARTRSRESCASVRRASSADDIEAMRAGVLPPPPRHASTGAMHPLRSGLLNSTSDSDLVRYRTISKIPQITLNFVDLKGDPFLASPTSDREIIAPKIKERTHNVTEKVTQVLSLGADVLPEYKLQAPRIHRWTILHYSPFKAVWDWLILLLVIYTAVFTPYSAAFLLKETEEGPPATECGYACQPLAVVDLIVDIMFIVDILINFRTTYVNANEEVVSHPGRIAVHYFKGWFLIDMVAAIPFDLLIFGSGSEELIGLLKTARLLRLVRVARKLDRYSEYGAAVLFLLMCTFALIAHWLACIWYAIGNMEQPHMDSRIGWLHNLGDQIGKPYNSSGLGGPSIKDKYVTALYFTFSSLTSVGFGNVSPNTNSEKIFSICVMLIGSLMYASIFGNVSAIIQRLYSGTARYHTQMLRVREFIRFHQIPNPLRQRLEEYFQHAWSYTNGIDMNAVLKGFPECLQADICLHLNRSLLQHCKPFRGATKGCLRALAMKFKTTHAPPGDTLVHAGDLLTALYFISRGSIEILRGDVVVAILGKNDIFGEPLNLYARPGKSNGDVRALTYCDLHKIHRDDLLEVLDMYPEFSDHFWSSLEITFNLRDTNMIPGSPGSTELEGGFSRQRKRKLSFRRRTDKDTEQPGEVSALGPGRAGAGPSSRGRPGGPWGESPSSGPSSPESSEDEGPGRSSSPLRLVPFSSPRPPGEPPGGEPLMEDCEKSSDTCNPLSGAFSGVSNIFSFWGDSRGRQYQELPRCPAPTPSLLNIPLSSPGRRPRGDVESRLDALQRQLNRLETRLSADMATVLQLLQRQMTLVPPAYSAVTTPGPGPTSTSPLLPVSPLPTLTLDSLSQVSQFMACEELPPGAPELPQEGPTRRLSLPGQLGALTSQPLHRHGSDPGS
row,Structure (SMILES),Potency
1,O=C1/C(=C\c2cccs2)CCC/C1=C\c1cccs1,inactive
2,NC(=O)c1ccc[n+]([C@@H]2O[C@H](COP(=O)([O-])OP(=O)(O)OC[C@H]3O[C@@H](n4cnc5c(N)ncnc54)[C@H](O)[C@@H]3O)[C@@H](O)[C@H]2O)c1,inactive
3,C=C1[C@@H]2CC[C@@H](C2)C1(C)C,inactive
4,CC1=C[C@H](O)CC(C)(C)[C@H]1/C=C/C(C)=C/C=C/C(C)=C/C=C/C=C(C)/C=C/C=C(C)/C=C/C1=C(C)C[C@@H](O)CC1(C)C,inactive
5,CC(CN1c2ccccc2Sc2cccnc21)N(C)C (stereo unspecified),891 nM (active)
6,Cc1cccc(C)c1Nc1ncccc1C(=O)O,inactive
7,COc1ccc([C@@H]2CC(=O)c3c(O)cc(O[C@@H]4O[C@H](CO[C@@H]5O[C@@H](C)[C@H](O)[C@@H](O)[C@H]5O)[C@@H](O)[C@H](O)[C@H]4O)cc3O2)cc1O,inactive
8,CNC(C)CCC=C(C)C (stereo unspecified),1580 nM (active)
9,CCN1C(=O)NC(c2ccccc2)C1=O (stereo unspecified),inactive
10,C=C[C@]1(C)C[C@@H](OC(=O)CSCCN(CC)CC)[C@]2(C)[C@H](C)CC[C@]3(CCC(=O)[C@H]32)[C@@H](C)[C@@H]1O,2240 nM (active)
11,C=C1CC[C@H](O)CC1=C/C=C1\CCC[C@]2(C)[C@@H]([C@H](C)CC[C@@H](O)C(C)(C)O)CC[C@@H]12,inactive
12,CC[C@@H](C)CCCCC(=O)N[C@H](CCN)C(=O)N[C@@H](C(=O)N[C@H](CCN)C(=O)N[C@@H]1CCNC(=O)C([C@@H](C)O)NC(=O)[C@@H](CCN)NC(=O)[C@@H](CCN)NC(=O)[C@@H](CC(C)C)NC(=O)[C@@H](Cc2ccccc2)NC(=O)[C@@H](CCN)NC1=O)[C@@H](C)O (stereo partly drawn) (X3-[dDab][d(aThr)][dDab][dDab][dDab][dF][dL][dDab][dDab][ξThr(3R)]; lactam 4-C),inactive
13,C=C1CC[C@H](O)CC1=C/C=C1\CCC[C@]2(C)[C@@H]([C@H](C)CCCC(C)(C)O)CC[C@@H]12,inactive
14,CO/N=C(\C(=O)N[C@@H]1C(=O)N2C(C(=O)O)=C(CSC(=O)c3ccco3)CS[C@H]12)c1csc(N)n1,inactive
15,CCCCC[C@H](O)/C=C/[C@H]1[C@H](O)CC(=O)[C@@H]1CCCCCCC(=O)O,inactive
16,CCCCCCCCCc1ccc(OCCOCCO)cc1,14100 nM (active)
17,O=C(O)c1ccc(NC2OC[C@@H](O)[C@H](O)[C@H]2O)cc1 (stereo partly specified),inactive
18,CCCCC/C=C\CCC(=O)N[C@H]1[C@H](Oc2c3cc4cc2Oc2ccc(cc2Cl)[C@@H](O[C@@H]2O[C@H](CO)[C@@H](O)[C@H](O)[C@H]2NC(C)=O)[C@@H]2NC(=O)[C@H](NC(=O)[C@@H]4NC(=O)[C@H]4NC(=O)[C@@H](Cc5ccc(c(Cl)c5)O3)NC(=O)[C@H](N)c3ccc(O)c(c3)Oc3cc(O)cc4c3)c3ccc(O)c(c3)-c3c(O[C@H]4O[C@H](CO)[C@@H](O)[C@H](O)[C@@H]4O)cc(O)cc3[C@@H](C(=O)O)NC2=O)O[C@H](CO)[C@@H](O)[C@@H]1O,inactive
19,OC[C@@H](O)C(O)[C@H](O)CO,inactive
20,C=O,inactive
21,COc1ccc2c(c1)N(C[C@H](C)CN(C)C)c1ccccc1S2,8910 nM (active)
22,O=C(OC[C@H]1O[C@](O)(COC(=O)c2cccnc2)[C@@H](OC(=O)c2cccnc2)[C@@H]1OC(=O)c1cccnc1)c1cccnc1,inactive
23,C[C@]12CC[C@@H]3c4ccc(O)cc4CC[C@H]3[C@@H]1CC[C@@H]2OP(=O)(O)O,inactive
24,CO/N=C(\C(=O)N[C@@H]1C(=O)N2C(C(=O)O)=C(CSc3nnnn3C)CS[C@H]12)c1csc(N)n1,inactive
25,CCN(CC)CCOC[C@H]1O[C@@H](O)[C@H](OCCN(CC)CC)[C@@H](O)[C@@H]1O,inactive
26,COc1c(O[C@@H]2O[C@H](CO)[C@@H](O)[C@H](O)[C@H]2O)cc2c(c1OC)-c1ccc(SC)c(=O)cc1[C@@H](NC(C)=O)CC2,inactive
